Assay outcomes: PubChem, National Center for Advancing Translational Sciences (NCATS)
Nrf2 ARE act = Nrf2 pathway activation | Potency, µM (highest dose often 46.1 µM), for the others: at the top dose activation, most hits filed as activators | AREc32 ARE-luciferase reporter (MCF7-derived line), luminescence, 24 h | AID 624171 | hit rate 0.31% among 410,000; also: potency is read from the fitted curve at half-maximal effect; % of control where 0% means no effect; nearly all actives have a fitted effect of over 65% in size
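AREc32 cells carrying an ARE-driven firefly luciferase reporter were seeded at 1000 cells/well in OPTI-MEM with 5% FBS, then exposed to compound for 24 hr at 37 deg C. Luminescence was read with Steady-Glo after 30 min at RT.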
IL2 activator = activators of IL-2; IL-2 activation reporter assay, cell-based qHTS; stimulated with anti-CD3/CD4/CD28 beads; in transgenic mouse T cells; hit rate 0.065% among 360,000; activation, % (series mostly up to about 46 µM); in the data active = activation above about 50%; inconclusive = mostly about 30% to 49%; also: 0% is about no effect
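Quantitative HTS in unstimulated transgenic mouse T cells, with memory T cells as non-tolerant control and PMA/ionomycin as tolerance-bypass control. Compound pretreatment lasted 60 minutes before 18 h bead stimulation; EGFP/DsRed fluorescence read.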
Nrf2 inh = Nrf2 pathway inhibition. A549 ARE-Fluc reporter, luciferase luminescence, 18-24 h. Potency, µM (titrated, usually from 46 µM), for inactives: at the highest dose activity change, negative = inhibition, actives largely listed as inhibitors. hit rate 2.1% among 360,000; also: potency is read from the fitted curve at half-maximal effect; % is scaled to controls: 0 for no effect and ±100 for the full control effect; nearly all actives have a fitted effect of over 60% in size
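In this cell-based qHTS, ARE-driven firefly luciferase in A549 cells reports Nrf2 activity; the luminescent signal after BugLite lysis is the measured value, with a prior CellTiter-Fluor read for cell health.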
A549 tox = A549 cytotoxicity, counter-screen for Nrf2 inhibitors; A549 ARE-Fluc cells, CellTiter-Fluor viability, 18-24 h; Potency, µM (doses to about 46 µM), for inactives: at the top dose activity change, negative = cytotoxicity, usual class: inhibitors; hit rate 0.16% among 390,000; also: potency is read from the fitted curve at half-maximal effect; % is scaled to controls: 0 for no effect and ±100 for the full control effect
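Cytotoxicity counterscreen: CellTiter-Fluor fluorescence was measured in A549 ARE_Fluc cells after 18-24 h of compound exposure in a concentration series. The subsequent BugLite luminescent read reports ARE-luciferase activity.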
The depositor's hits bear a star; ? = inconclusive; / = no result shown; [ ] = remark or other dose. Compounds with a hit are over-represented: about 2.3% of the library has one in this group of screens. Unless noted, calls follow the shape of the dose curve; as a rule, active = well fitted curve in the direction sought with a large enough effect; inconclusive = small, poorly fitted or top-dose-only effect, or another doubt; inactive = no such curve, though single readings can be large; an effect the other way counts as inactive or inconclusive.

SMILES | Nrf2 ARE act | IL2 activator | Nrf2 inh | A549 tox
CC(=O)N1CCc2cc(S(=O)(=O)NCCC3=CCCCC3)ccc21 | -1% | -2 | 3.7µM* | -11%
CN(CCC#N)C(=O)COC(=O)c1ccc(Cl)c(S(N)(=O)=O)c1 | 0% | 1 | -10% | -10%
Cc1ccc2nc(-c3cccc(NC(=O)c4cccc5c(Cl)cccc45)c3)oc2c1 | 2% | / | ? | 15%
CN1C(=O)C2C3c4ccccc4C(c4ccccc43)[C@@H]2C1=O (stereo not given in full) | 0% | -2 | 1% | -2%
CC1C(=O)NN=C1C(=O)N/N=C\C(Br)=C\c1ccccc1 (stereo not given) | 11µM* | 0 | ? | -2%
CCOc1cc(NC(=O)c2ccco2)c(OCC)cc1NC(=O)c1cc(OC)c(OC)c(OC)c1 | 1% | -2 | 18µM* | -4%
Cc1ccc(NC(=O)C2CCCN2S(=O)(=O)c2ccc3nc(-c4ccccc4)[nH]c3c2)cc1F (stereo not given) | -1% | / | 21µM* | -3%
CCOC(=O)N1CCN(C(=O)CCNS(=O)(=O)c2ccccc2)CC1 | -1% | -3 | 5% | 0%
Cc1nn(Cc2ccc(Cl)cc2Cl)c(C)c1NC(=O)c1sc2ccccc2c1Cl | 0% | 0 | -22% | -9%
CN(C1CCCCC1)S(=O)(=O)c1ccc(NC(=O)C2CCCCC2)cc1 | 0% | 2 | 23µM* | -16%
Cc1nn(-c2cccc(C(F)(F)F)c2)c(=O)c2ccccc12 | 3.5µM* | 4 | 0% | 5%
Cc1nn(-c2ccccc2)c(C)c1C(=O)OC(C)C(=O)NC1CCCCC1 (stereo not given) | 1% | -1 | 18µM* | -21%
Cc1ccc(CNC(=O)CN2C(=O)CCn3nc(-c4ccccc4)cc32)cc1 | -1% | / | -5% | 1%
Cc1ccc(C(=O)NC(=S)/C=C2\N(C)c3ccccc3C2(C)C)cc1 | 0% | 0 | 18µM* | ?
Cc1ccc(C(NC(=O)NC(C)c2ccccc2)C(Cl)(Cl)Cl)cc1F (stereo not given) | 1% | -4 | 16µM* | ?
Cn1c(CN2CCCCC2)nc2cc(NC(=O)c3ccc(F)cc3)ccc21 | 3% | 4 | 12µM* | -21%
CC1CCN(c2nn3c(=O)c(C(=O)NCCc4ccc(Cl)cc4)cnc3s2)CC1 | 0% | / | 0% | -1%
OC(c1ccccc1)(c1ccccc1)c1cnc2ccccn12 | / | / | -14% | -3%
CCC(=O)N1CCc2cc(S(=O)(=O)CCC(=O)N3CCN(c4ccc(Cl)cc4)CC3)ccc21 | 1% | -2 | 16µM* | 1%
O=C(NCc1cccc(F)c1)C1CCN(c2nc3ccccc3nc2C(F)(F)F)CC1 | 0% | / | 23% | -4%
C[n+]1ccccc1/C=C/c1ccc(F)c(F)c1 | 0%[9.22 µM] | -3 | -14% | 6%
COc1ccccc1-c1ccnc2c(-c3ccc(Br)cc3)c(C)nn12 | -1% | / | 17% | -2%
Brc1ccc(-c2csc3[n+]2CCCCC3)cc1 | 2% | 0 | 16µM* | -9%
CC(=O)COC(=O)C1CCN(S(=O)(=O)c2cc([N+](=O)[O-])ccc2Cl)CC1 | 14µM* | -2 | 4% | 3%
CCN(CC)CCOc1ccc2c(c1)C(=NO)c1cc(OCCN(CC)CC)ccc1-2 | 3% | -2 | ? | 8.2µM*
SMILES | Nrf2 ARE act | IL2 activator | Nrf2 inh | A549 tox
CC(=O)Nc1cc[n+](C(C)C(=O)c2ccc(Cl)cc2)cc1 (stereo not given) | 0% | 4 | -18% | 1%
CN1c2ccsc2/C(=N/Nc2ccc(F)cc2)CS1(=O)=O | 13µM* | 0 | ? | -18%
COc1ccc(NS(=O)(=O)c2ccc(NC(=O)c3ccc(CN4CCOCC4)cc3)cc2)cc1 | 5% | -1 | ? | -2%
Cn1c(=O)n(Cc2ccccc2)c(=O)c2c1nc1n2CCCN1Cc1ccccc1 | 0% | 1 | / | 0%
CCn1c(CNC(=O)COc2ccc(C(C)C)cc2)nnc1SCC(=O)Nc1ccccc1C(C)C | 3% | 2 | 16µM* | -22%
O=C(Nc1ccccc1O)c1ccc(NS(=O)(=O)c2cccc3cccnc23)cc1 | 11µM* | -1 | -10% | 10%
O=C(CSc1nnc(-c2ccccc2Br)n1-c1ccccc1)c1ccc(F)cc1 | 5% | / | 18µM* | ?
Cc1nn(-c2ccccc2)c(C)c1/C=N/NC(=O)CSc1nc2ccccc2c(=O)n1-c1ccc(Br)cc1 | 0% | 1 | 26µM* | 18µM*
CCOC(=O)N1CCN(C(=O)COc2ccc(S(=O)(=O)NCc3ccccc3)cc2)CC1 | 0% | 4 | 18µM* | -18%
Cc1cc(Cl)ccc1OCC(=O)NCC(c1cccs1)N1CCOCC1 (stereo not given) | 0% | -2 | 18µM* | -5%
CCOC(=O)c1c(C)oc2nc(C)nc(NCCc3ccc(SC)cc3)c12 | 3% | / | ? | 18%
COCc1nnc(NC(=O)C2CC(=O)N(c3ccc(C)c(Cl)c3)C2)s1 (stereo not given) | 0% | -4 | 4% | 0%
CCc1nnc(NC(=O)c2ccc(Cl)c(S(=O)(=O)N3CCc4ccccc4C3)c2)s1 | -1% | 3 | 18µM* | -4%
O=C(Nc1nnc(-c2ccccc2SCc2ccccc2)s1)Nc1ccccc1F | 5% | -3 | 17% | -2%
Cc1ccc(-c2nnc(Nc3ccc(Cl)cc3)c3ccccc23)cc1S(=O)(=O)N1CCOCC1 | 4% | / | -5% | -7%
FC(F)Oc1ccc(NC(=S)NCc2ccccc2)cc1 | 2% | -2 | 5% | 10%
Cc1nc(SCC(=O)Nc2nc3ccccc3s2)c(C#N)c(C)c1C | -2% | 1 | 4.6µM* | 14%
O=C(CN1C(=O)C2CCCCN2c2ccc(C(=O)N3CCCC3)cc21)NCc1ccc(F)cc1 (stereo not given) | 0% | / | / | -1%
Cc1cc2oc3c(c(=O)c2cc1C)C(c1cccc(Br)c1)N(Cc1ccco1)C3=O (stereo not given) | 0% | -1 | 8.2µM* | -18%
Cc1ccc(NC(=O)C2CCN(S(=O)(=O)c3ccc(F)cc3)CC2)cc1 | 0% | 4 | -33% | -1%
COc1ccc(OC2CCN(S(=O)(=O)c3ccc(C(C)=O)cc3)CC2)cc1 | -1% | 1 | 21µM* | -2%
COc1ccc(NC(=O)COC(=O)Cn2cnc3ccccc32)cc1 | -1% | 1 | 10% | 10%
COc1cc2c(cc1OC)CN(c1ccc3ccccc3n1)CC2 | 2% | 0 | -23% | 2%
Cc1nn(C)c(C(=O)Nc2ccc(S(=O)(=O)NC34CC5CC(CC(C5)C3)C4)cc2)c1Br | 0% | -3 | 15µM* | ?
Nc1c(C(=O)Nc2ccccc2Br)sc2nc(-c3cccs3)ccc12 | ? | / | 6% | 19%
Cc1cccc(N2CCN(S(=O)(=O)c3ccc4[nH]c(=O)ccc4c3)CC2)c1C | 1% | -3 | 18µM* | -25%
COc1ccc(-c2cn3c(n2)sc2cc(C(=O)NCCc4ccccc4)ccc23)cc1 | 5% | / | ? | -1%
